In PubChem BioAssay (NCI) one finds growth data, which are given here for 40 molecules.

Molecules are shown by their SMILES. Where “and” joins values, the source holds several entries; their conditions need not be identical. Identical values can stand only once. This is part of a sample that, as a whole, favours compounds with a hit. Of some 83,000 tested, about 20% had one in any assay.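 Results are percent growth after 48 hours of single-concentration exposure. 100 means growth as in untreated cells, lower positive values show inhibition; negative values down to -100 show cell death.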 Calls of active or inactive are those of the source.

The test system of this test is CCRF-CEM leukemia. Put plainly: NCI-60 one-dose screen, 48 h (100 = growth as untreated, 0 = no growth, -100 = all killed). The following applies: 10 µM. How it is done:
Growth inhibition of the CCRF-CEM human tumor cell line is measured as a screen for anti-cancer activity. Cells are grown in 96 well plates and exposed to the test compound for 48 hours. Compounds are tested at a single concentration, which is 10^-5 M for most compounds. The reported endpoint is percent growth (GI% or GIPRCNT), where numbers from 0 - 100% represent growth inhibition, and numbers from -100% - 0 represent cell death. For example, a value of 40 represents 60% growth inhibition. A value of 0 means no net growth occurred over the course of the experiment. A value of -40 indicates 40% of cells at the beginning of the experiment died by the end of the experiment. A value of -100 means all cells are dead at the end of the experiment.
NCI-60 Human Tumor Cell Lines Screen was performed using the standard one-dose NCI protocol, which is described in more detail at https://dtp.cancer.gov/discovery_development/nci-60/default.htm.
Compounds with GIPRCNT values below 10 were considered active. Activity score was based on GIPRCNT using the following formula: […]
Score is 0 for GIPRCNT values of 100 or above, 50 for GIPRCNT values of 0, and 100 for GIPRCNT values of -100.
Take `COc1cc2c(cc1OC)[C@@H]1N(CC2)C(=O)c2ccccc2[C@@]1(C)C(=O)O`: the growth was 105% (inactive). The result for `CCCCCCCCCC(=O)N[C@@](C)(CC)C(=O)N1CCC[C@H]1C(=O)N[C@@H](CC(C)C)C(=O)N[C@@](C)(CC)C(=O)N[C@@H](CCC(N)=O)C(=O)N[C@H](CCC(N)=O)C(=O)NC(C)(C)C(=O)NC(C)(C)C(=O)N[C@@H](CCC(N)=O)C(=O)N[C@H](CC(C)C)C(=O)N[C@H](CO)CC(C)C` reads -38.9% (active) and -40.9% (active); that for `COc1cc(OC)c(S(=O)(=O)N(CCCl)CCCl)cc1C(=O)/C=C/c1ccc(Cl)cc1`, 16.4% (inactive); that for `COC(=O)[C@H]1[C@@H](O)[C@@]2(O)c3c(OC)cc(OC)cc3O[C@@]2(c2ccc(OC)cc2)[C@@H]1c1ccccc1`, 4.76% (active). The result for `CC1=C2C(=C[C@@](C)(COC(=O)c3ccc(S(=O)(=O)F)cc3)[C@@H]2OC(=O)c2ccc(S(=O)(=O)F)cc2)C(=O)[C@](C)(O)C12CC2` reads 36.3% (inactive); that for `C/C=C\C(=O)O[C@@H]1CC2O[C@@H]3C=C(C)C(=O)C[C@]3(C)[C@]1(C)[C@]21CO1`, -12.8% (active). In the case of `CC1=C[C@H]2O[C@@H]3C[C@H]4OC(=O)/C=C\C=C\[C@H]([C@@H](C)O)OCC/C(C)=C/C(=O)OC[C@@]2(CC1)[C@]4(C)[C@]31CO1`, the growth was -11.5% (active). For `CC(C)=CCc1c2c(c(O)c3c1O[C@]14C(=C[C@@H]5C[C@H]1C(C)(C)O[C@@]4(C/C=C(/C)C(=O)O)C5=O)C3=O)C=CC(C)(C)O2`, the growth was -1.96% (active). Turning to `N#Cc1c(-n2c(Br)c(Br)c3cc(Br)ccc32)[nH]c2c(Br)cc(Br)cc12`, the growth is 13.2% (inactive). The result for `CN(CCF)/N=N/c1nc[nH]c1C(N)=O` reads 20.8% (inactive); that for `C/C=C/CC(C)C(O)[C@H](NC(=O)[C@@H]1CCCN1C(=O)C(C)(C)NC(=O)CCCCCCCCC)C(=O)NC(C)(C)C(=O)N[C@@H](CCC(N)=O)C(=O)N[C@H](CCC(N)=O)C(=O)NC(C)(C)C(=O)NC(C)(C)C(=O)N[C@@H](CCC(N)=O)C(=O)N[C@H](CC(C)C)C(=O)N[C@H](CO)CC(C)C` (stereo not given in full), -12.7% (active) and -38.8% (active). As to `C/C=C/CC(C)C(O)[C@H](NC(=O)[C@@H]1CCCN1C(=O)C(C)(C)NC(=O)CCCCCCCCC)C(=O)N[C@@](C)(CC)C(=O)N[C@@H](CCC(N)=O)C(=O)N[C@H](CCC(N)=O)C(=O)NC(C)(C)C(=O)NC(C)(C)C(=O)N[C@@H](CCC(N)=O)C(=O)N[C@H](CC(C)C)C(=O)N[C@H](CO)CC(C)C` (stereo not given in full), the growth is 14.7% (inactive) and 49.4% (inactive). Take `C[C@@H]1CCC/C=C/[C@H]2C[C@@H](O)C[C@@H]2[C@@H](O)/C=C/C(=O)O1`: the growth is 12.3% (inactive). The result for `C/C=C/CC(C)C(O)[C@H](NC(=O)[C@@H]1CCCN1C(=O)C(C)(C)NC(=O)CCCCCCC)C(=O)N[C@@](C)(CC)C(=O)N[C@@H](CCC(N)=O)C(=O)N[C@H](CCC(N)=O)C(=O)NC(C)(C)C(=O)NC(C)(C)C(=O)N[C@@H](CCC(N)=O)C(=O)N[C@H](CC(C)C)C(=O)N[C@H](CO)CC(C)C` (stereo not given in full) reads 103% (inactive) and -23.3% (active); that for `COc1cccc2c1cc([N+](=O)[O-])c1c(C(=O)O)cc3c(c12)OCO3`, 96.6% (inactive).

Take `CC1=C(CN(O)C(N)=O)C2=C(C)C3(CC3)[C@@](C)(O)C(=O)C2=C1`: the growth was 94.7% (inactive). The result for `COC1[C@@H]2C[C@H]3C(C)(C)O[C@@](C/C=C(/C)C(=O)O)(C2=O)[C@]32Oc3c(CC=C(C)C)c4c(c(O)c3C(=O)[C@H]12)C=CC(C)(C)O4` (stereo not given in full) reads -1.89% (active); that for `O=C(CCCc1ccc(N(CCCl)CCCl)cc1)OCc1ccccc1`, 82.1% (inactive); that for `CC1=C2C(=O)[C@](C)(CO)C=C2C(=O)[C@](C)(O)C12CC2`, 13.9% (inactive). The result for `CC1=C2C(=C[C@@](C)(COS(C)(=O)=O)[C@@H]2O)C(=O)[C@](C)(O)C12CC2` reads 11% (inactive). The result for `CC(=O)O[C@@H]1C[C@H]2O[C@@H]3C=C(C)CC[C@]3(C)[C@]1(C)[C@]21CO1` reads -3.18% (active); that for `C[C@@H]1C[C@H]2C(=O)O[C@@H](C)C(NC(=O)[C@H](Cc3cc(F)cc(F)c3)NC(=O)Nc3ccc(OS(=O)(=O)F)cc3)C(=O)N3CCC[C@H]3C(=O)N3CCO[C@H](C)[C@H]3C(=O)N[C@@H](CO)C(=O)N2C1` (stereo not given in full), 34.1% (inactive).

Consider `CN1C(=O)[C@]23SSC1(C)C(=O)N2[C@H]1Nc2ccccc2C1([C@@]12c4ccccc4N[C@@H]1N1C(=O)C4(C)SS[C@]1(C(=O)N4C)[C@H]2O)[C@@H]3O` (stereo not given in full), for which the growth is 1.4% (active). Turning to `CC1=C[C@H]2O[C@@H]3C[C@@H](O)[C@](C)([C@@]2(C)CC1)[C@@]31CO1`, the growth was 13.8% (inactive). Consider `CC1=C2C(=C[C@@](C)(C=O)[C@@H]2O)C(=O)[C@](C)(O)C12CC2`, for which the growth is 22.6% (inactive). The result for `CC1=C2C(=C[C@@](C)(COC(=O)c3ccc(S(=O)(=O)F)cc3)[C@@H]2O)C(=O)[C@](C)(O)C12CC2` reads 9.59% (active). The result for `N#Cc1nc(-c2ccccc2)oc1N1CCC(S(=O)(=O)F)CC1` reads 100% (inactive); that for `COc1cc2c(O[C@@H]3OC[C@H](O)[C@H](O)[C@H]3O)c3c(c(-c4ccc5c(c4)OCO5)c2cc1OC)C(=O)OC3`, 46.6% (inactive). As to `COc1cc2c(O[C@@H]3OC[C@H](OC(C)=O)[C@H](OC(C)=O)[C@H]3O)c3c(c(-c4ccc5c(c4)OCO5)c2cc1OC)C(=O)OC3`, the growth is 20.1% (inactive). The result for `CC1=C[C@H]2O[C@@H]3C[C@H]4OC(=O)/C=C\C=C\[C@H]([C@@H](C)O)OCC[C@@H](C)[C@H](O)C(=O)OC[C@@]2(CC1)[C@]4(C)[C@]31CO1` reads -7.82% (active); that for `CC(=O)O[C@@H]1[C@@H]2O[C@H]2[C@@](C)(O)C(=O)[C@@H](C)C/C=C/[C@H]2[C@@H]3O[C@]3(C)[C@@H](C)C3[C@H](Cc4ccccc4)NC(=O)[C@@]312` (stereo not given in full), 44.2% (inactive); that for `COc1cc(C)c(-c2ccc(OC)c(=O)cc2C)c(OC)c1OC`, 10.1% (inactive) and 96.8% (inactive). The result for `CC1=C(CN(O)C(N)=O)C2=C(C)C3(CC3)[C@](C)(O)C(=O)C2=C1` reads 1.19% (active); that for `CC1=C(CCC=NNC(N)=O)C2=C(C)C3(CC3)[C@@](C)(O)C(=O)C2=C1`, 26.6% (inactive); that for `C/C=C/CC(C)C(O)[C@H](NC(=O)[C@@H]1CCCN1C(=O)C(C)(C)NC(=O)CCCCCCCCC)C(=O)N[C@@](C)(CC)C(=O)N[C@@H](CCC(N)=O)C(=O)N[C@H](CCC(N)=O)C(=O)NC(C)(C)C(=O)N[C@@](C)(CC)C(=O)N[C@@H](CCC(N)=O)C(=O)N[C@H](CC(C)C)C(=O)N[C@H](CO)CC(C)C` (stereo not given in full), 98.9% (inactive) and -46.2% (active).

On to `NC1CCc2cc(O)c(O)cc2C1` (stereo not given), for which the growth was 48% (inactive).

`CC(C)(O)/C=C/C(=O)[C@](C)(O)[C@H]1[C@H](O)C[C@@]2(C)[C@H]3CC=C4[C@@H](C[C@H](O)C(=O)C4(C)C)[C@]3(C)C(=O)C[C@]12C`: the growth was 3.53% (active).

As to `CCC(C)[C@H]1C(=O)O[C@H](C(C)C)C(=O)N(C)[C@@H](C(C)C)C(=O)O[C@H](C(C)C)C(=O)N(C)[C@@H](C(C)C)C(=O)O[C@H](C(C)C)C(=O)N1C` (stereo not given in full), the growth is 7.02% (active). The result for `C=C1[C@@H](C)C2[C@H](Cc3ccccc3)NC(=O)[C@]23[C@H](OC(C)=O)/C=C/[C@@](C)(O)C(=O)[C@@H](C)C/C=C/[C@H]3[C@@H]1O` (stereo not given in full) reads 48.7% (inactive); that for `Cc1ccc(CNc2nc3ccc(OC/C(=C/F)CN)cc3o2)cn1`, 105% (inactive).
